Our source for the binding signal values is publication PMC12864922, “TDP-43 directly inhibits mRNA accumulation in neurites through modulation of mRNA stability”.

In all, about 9,900 sequences were measured (“r (bound/input frequency ratio)”: median about 0.7, highest 2% from about 6.5 on). This excerpt belongs to a sample that is enriched for the highest values.

B1: ENSMUSG00000061578.187|Ksr2 (ssRNA)
RNA: GGGAGUUCUACAGUCCGACGAUCGCUUCGAUAUCCGCAUGCUAUUGUGCACACUCAGCACCCCAUCUUCCAAGCCUUUCUUCAUCCCCCACCUUCUUUUGGGAAGGGGUGGCACAGAGUGAAUGGGAAGGAGAGCCCUGAGGUCACUGGUCCACAUGCCCAAAGCCAUGCCCCCCAGUGAUCAGACCUGACACAAGAGGCAAAGCUGUCCCUAAGCAGAGAAUUAGCAGGGUUAGCCAGACAGCAAAAUCCAUGUAAACAUACAAAACCACCCCCCCUUUUUGAGUGGCCCUAUUGGAUGUACCUCUUGCGGUCGCACUAGUGUGGAAUUCUCGGGUGUCAAGG
B2: ENSMUSG00000029028.28|Lrrc47 (ssRNA)
RNA: GGGAGUUCUACAGUCCGACGAUCGCUUCGAUAUCCGCAUGCUAUCUGUGUGGGUGUGGGUGUGCUAUAGGUAUCUGUGGGUGUGCUGUAGGUGUCUGUGUGGGUGUGCUGUAGGUGUCUGUGUAGGUGUGGGUGUGCUGUAGGUGUCUGUGUGGGUGUGCUAGGUGUCUGUAUAGGUGUGGGUGUGCUGUAGAUGUCUGUGUAGGUAUGGGUGUGCUGUAGAUCUUUGUAGGUGUAGGUAUGCUGUAGGUAUCUGGGUGUGGGUAUGCUGUAGAUGUCUGUGUAGGUGUGGAUAUGCUGUAGGCUCUUGCGGUCGCACUAGUGUGGAAUUCUCGGGUGUCAAGG
B3: ENSMUSG00000029028.68|Lrrc47 (ssRNA)
RNA: GGGAGUUCUACAGUCCGACGAUCGCUUCGAUAUCCGCAUGCUAAGGUGUGGAUAUGCUGUAGGUAUCUGGGUGUGCUGUAGGUGUCUGUGUGGGUGUGGGUGUGCUGUGGGUGUCUGUGUGGGUGUGCUGUAGGUGUCUGUAGGUGUGGGUAUGCUGCAGGUGUGGGUGUGCUGUAGAUCUCUAUAGGUGUGGGUGUGCUGUAGGGGUCUGUGUGGGUAUAGGUGUGGGUGUGCUGUAGAUUCUGUGUAACUGGUUCUUUGCUGUUUCUCUGGGUGUUUUAAGGUGUCUGCUUUUGUCCAGGUCUCUUGCGGUCGCACUAGUGUGGAAUUCUCGGGUGUCAAGG
B4: ENSMUSG00000029028.21|Lrrc47 (ssRNA)
RNA: GGGAGUUCUACAGUCCGACGAUCGCUUCGAUAUCCGCAUGCUAUGUGCUGUAGGUGUCUGUGUGGGUGUGGGUGUGCUGUAGGUGUCUGUGUGGGUGUGGGUGUGCUAUAGGUAUCUGUGGGUGUGCUGUAGGUGUCUGUGUGGGUGUGCUGUAGGUGUCUGUGUAGGUGUGGGUGUGCUGUAGGUGUCUGUGUGGGUGUGCUAGGUGUCUGUAUAGGUGUGGGUGUGCUGUAGAUGUCUGUGUAGGUAUGGGUGUGCUGUAGAUCUUUGUAGGUGUAGGUAUGCUGUAGGUAUCUGGGUGUGCUCUUGCGGUCGCACUAGUGUGGAAUUCUCGGGUGUCAAGG
B5: ENSMUSG00000029028.38|Lrrc47 (ssRNA)
RNA: GGGAGUUCUACAGUCCGACGAUCGCUUCGAUAUCCGCAUGCUAUGUGCUGUAGGUGUCUGUGUAGGUGUGGGUGUGCUGUAGGUGUCUGUGUGGGUGUGCUAGGUGUCUGUAUAGGUGUGGGUGUGCUGUAGAUGUCUGUGUAGGUAUGGGUGUGCUGUAGAUCUUUGUAGGUGUAGGUAUGCUGUAGGUAUCUGGGUGUGGGUAUGCUGUAGAUGUCUGUGUAGGUGUGGAUAUGCUGUAGGUAUCUGGGUGUGCUGUAGGUGUCUGUGUGGGUGUGGGUGUGCUGUGGGUGUCUGUGUGGGCUCUUGCGGUCGCACUAGUGUGGAAUUCUCGGGUGUCAAGG
B6: ENSMUSG00000029028.20|Lrrc47 (ssRNA)
RNA: GGGAGUUCUACAGUCCGACGAUCGCUUCGAUAUCCGCAUGCUAUGUGGGUGUGCUGUAGGUGUCUGUGUGGGUGUGGGUGUGCUGUAGGUGUCUGUGUGGGUGUGGGUGUGCUAUAGGUAUCUGUGGGUGUGCUGUAGGUGUCUGUGUGGGUGUGCUGUAGGUGUCUGUGUAGGUGUGGGUGUGCUGUAGGUGUCUGUGUGGGUGUGCUAGGUGUCUGUAUAGGUGUGGGUGUGCUGUAGAUGUCUGUGUAGGUAUGGGUGUGCUGUAGAUCUUUGUAGGUGUAGGUAUGCUGUAGGUAUCUGCUCUUGCGGUCGCACUAGUGUGGAAUUCUCGGGUGUCAAGG
B7: ENSMUSG00000029028.19|Lrrc47 (ssRNA)
RNA: GGGAGUUCUACAGUCCGACGAUCGCUUCGAUAUCCGCAUGCUAUGUAGGUGUGGGUGUGCUGUAGGUGUCUGUGUGGGUGUGGGUGUGCUGUAGGUGUCUGUGUGGGUGUGGGUGUGCUAUAGGUAUCUGUGGGUGUGCUGUAGGUGUCUGUGUGGGUGUGCUGUAGGUGUCUGUGUAGGUGUGGGUGUGCUGUAGGUGUCUGUGUGGGUGUGCUAGGUGUCUGUAUAGGUGUGGGUGUGCUGUAGAUGUCUGUGUAGGUAUGGGUGUGCUGUAGAUCUUUGUAGGUGUAGGUAUGCUGUAGGCUCUUGCGGUCGCACUAGUGUGGAAUUCUCGGGUGUCAAGG
B8: ENSMUSG00000029028.44|Lrrc47 (ssRNA)
RNA: GGGAGUUCUACAGUCCGACGAUCGCUUCGAUAUCCGCAUGCUAUAGGUGUCUGUGUGGGUGUGCUAGGUGUCUGUAUAGGUGUGGGUGUGCUGUAGAUGUCUGUGUAGGUAUGGGUGUGCUGUAGAUCUUUGUAGGUGUAGGUAUGCUGUAGGUAUCUGGGUGUGGGUAUGCUGUAGAUGUCUGUGUAGGUGUGGAUAUGCUGUAGGUAUCUGGGUGUGCUGUAGGUGUCUGUGUGGGUGUGGGUGUGCUGUGGGUGUCUGUGUGGGUGUGCUGUAGGUGUCUGUAGGUGUGGGUAUGCUGCACUCUUGCGGUCGCACUAGUGUGGAAUUCUCGGGUGUCAAGG
B9: ENSMUSG00000029028.67|Lrrc47 (ssRNA)
RNA: GGGAGUUCUACAGUCCGACGAUCGCUUCGAUAUCCGCAUGCUACUGUGUAGGUGUGGAUAUGCUGUAGGUAUCUGGGUGUGCUGUAGGUGUCUGUGUGGGUGUGGGUGUGCUGUGGGUGUCUGUGUGGGUGUGCUGUAGGUGUCUGUAGGUGUGGGUAUGCUGCAGGUGUGGGUGUGCUGUAGAUCUCUAUAGGUGUGGGUGUGCUGUAGGGGUCUGUGUGGGUAUAGGUGUGGGUGUGCUGUAGAUUCUGUGUAACUGGUUCUUUGCUGUUUCUCUGGGUGUUUUAAGGUGUCUGCUUUUGUCUCUUGCGGUCGCACUAGUGUGGAAUUCUCGGGUGUCAAGG
B10: ENSMUSG00000029028.66|Lrrc47 (ssRNA)
RNA: GGGAGUUCUACAGUCCGACGAUCGCUUCGAUAUCCGCAUGCUAAGAUGUCUGUGUAGGUGUGGAUAUGCUGUAGGUAUCUGGGUGUGCUGUAGGUGUCUGUGUGGGUGUGGGUGUGCUGUGGGUGUCUGUGUGGGUGUGCUGUAGGUGUCUGUAGGUGUGGGUAUGCUGCAGGUGUGGGUGUGCUGUAGAUCUCUAUAGGUGUGGGUGUGCUGUAGGGGUCUGUGUGGGUAUAGGUGUGGGUGUGCUGUAGAUUCUGUGUAACUGGUUCUUUGCUGUUUCUCUGGGUGUUUUAAGGUGUCUGCCUCUUGCGGUCGCACUAGUGUGGAAUUCUCGGGUGUCAAGG

For the test, the target named is TDP-43 (Homo sapiens, UniProt Q13148 1-414). Nature of the test: RNA Bind-n-Seq with designed 260-mer pool; 25 mM Tris-HCl, 150 mM KCl, 3 mM MgCl2, BSA (printed 500 mg/mL), 20 units/mL SUPERase IN; pH not stated; 500 nM RNA pool, 1 h, 4 C; TDP-43 5, 50, 500 nM; high values mean tight binding. The note with it: protein: recombinant; tags: SBP (GST cleaved off with PreScission; pGEX-GST-SBP). The procedure, abridged: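 Streptavidin beads captured recombinant SBP-tagged TDP-43 at 5, 50 or 500 nM, and the beads were incubated for 1 h at 4 °C with 500 nM of an in vitro-transcribed pool of 260-nt 3′ UTR oligos in 25 mM Tris-HCl, 150 mM KCl, 3 mM MgCl2, BSA and SUPERase IN. After washing, bound RNA was eluted with biotin, reverse transcribed, PCR-amplified and sequenced. Binding is reported as R, the mapped-read-normalized abundance of each oligo in the bound sample divided by its abundance in the input. Two independent protein batches served as duplicates.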
Chain of TDP-43 (Q13148 whole entry): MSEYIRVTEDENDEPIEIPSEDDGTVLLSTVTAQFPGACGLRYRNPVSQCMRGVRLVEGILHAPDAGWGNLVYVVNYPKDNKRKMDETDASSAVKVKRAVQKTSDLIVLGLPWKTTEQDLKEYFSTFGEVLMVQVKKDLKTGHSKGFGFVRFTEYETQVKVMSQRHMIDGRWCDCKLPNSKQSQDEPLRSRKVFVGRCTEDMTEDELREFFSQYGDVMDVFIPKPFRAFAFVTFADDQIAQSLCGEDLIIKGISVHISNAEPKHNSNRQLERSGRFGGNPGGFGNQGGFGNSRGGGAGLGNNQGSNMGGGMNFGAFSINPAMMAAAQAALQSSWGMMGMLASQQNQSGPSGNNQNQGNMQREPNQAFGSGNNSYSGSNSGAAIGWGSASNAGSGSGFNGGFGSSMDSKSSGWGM
Take B1: the binding signal was 0.56 R (bound/input frequency ratio).
With B2, the binding signal is 6.68 R (bound/input frequency ratio).
Take B3: the binding signal was 7.46 R (bound/input frequency ratio).
For the molecule B4, the binding signal is 5.32 R (bound/input frequency ratio).
As to B5, the binding signal is 5.89 R (bound/input frequency ratio).
Take B6: the binding signal was 5.01 R (bound/input frequency ratio).
For the molecule B7, the binding signal was 6.81 R (bound/input frequency ratio).
Take B8: the binding signal is 6.44 R (bound/input frequency ratio).
Take B9: the binding signal was 6.13 R (bound/input frequency ratio).
Under B10 stands 4.75 R (bound/input frequency ratio).
